Among the data in PubChem BioAssay (NCI) are growth values, retold here.

About 83,000 compounds went through this panel and 20% of them were active in at least one assay; those are over-represented in the sample as a whole.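 The test compound was applied at a single concentration to cells in 96-well plates for 48 hours, and percent growth was recorded.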 Unmarked numbers belong to inactive results. Activity calls are given as the source filed them. Rule for the calls: active = growth percent below 10; inactive = the rest.

Some test systems named below: NCI-H23 lung; NCI-H226 lung; NCI-H322M lung; HOP-62 NSCLC; NCI-H460 lung; HOP-92 NSCLC; NCI-H522 lung; A549/ATCC NSCLC; 786-0 renal; COLO 205 colon; DU-145 prostate; MALME-3M melanoma; MDA-MB-231 breast; RXF 393 renal; SF-268 CNS; SF-295 CNS; SF-539 CNS; UACC-257 melanoma; M14 melanoma.
Holding throughout (test): NCI-60 one-dose screen, 48 h (100 = growth as untreated, 0 = no growth, -100 = all killed)
What all share (settings): 10 µM unless noted

Turning to `O=C1C=CC(=O)N1c1cccc(Cl)c1`, the growth in the test on NCI-H23 lung is 103%; in the test on NCI-H226 lung, 107%; with NCI-H322M lung it was 121%; in the test on HOP-62 NSCLC, 101%; in the test with NCI-H460 lung, 111%; in the test on HOP-92 NSCLC, 76%. Further, the growth was 69.9% with NCI-H522 lung; 93% with A549/ATCC NSCLC; 105% in the test on 786-0 renal; -6.46% (active) in the test with COLO 205 colon; 123% in the test on DU-145 prostate; 120% in the test on MALME-3M melanoma. The growth was 132% with MDA-MB-231 breast; 116% in the test on RXF 393 renal; 108% in the test with SF-268 CNS; 107% with SF-295 CNS; 113% with SF-539 CNS; 97.1% with UACC-257 melanoma. Besides, in the test with M14 melanoma, the growth was 114%.
`C=C(CBr)[C@@H]1CC[C@]2(COC(C)=O)CC[C@]3(C)[C@H](CC[C@@H]4[C@@]5(C)CCCNC(C)(C)[C@@H]5CC[C@]43C)[C@@H]12`: the growth in the test on NCI-H23 lung was 37.7%; in the test on NCI-H226 lung it was 76.9%; in the test on NCI-H322M lung, 83.1%; in the test with HOP-62 NSCLC, 67.9%; in the test with NCI-H460 lung it was 17%; with HOP-92 NSCLC it was 39.3%. Further, the growth with NCI-H522 lung was 31.1%; with A549/ATCC NSCLC, 34.4%; in the test on 786-0 renal, 45.7%; in the test with COLO 205 colon it was 48.1%; with DU-145 prostate, 66.3%; in the test with MALME-3M melanoma, 71%. The growth is 65.6% in the test on MDA-MB-231 breast; 56% in the test on RXF 393 renal; 50.3% with SF-268 CNS; 59.5% in the test on SF-295 CNS; 49.7% in the test on SF-539 CNS; 23.4% with UACC-257 melanoma. Also, the growth in the test on M14 melanoma was 40%.
Turning to `N#CC1=C(N)Oc2c(cnn2-c2ccc([N+](=O)[O-])cc2[N+](=O)[O-])C1c1ccccc1` (configuration not stated), the growth is 104% in the test on NCI-H23 lung; 97% in the test on NCI-H226 lung; 97.7% in the test on NCI-H322M lung; 98.3% in the test with HOP-62 NSCLC; 103% with NCI-H460 lung; 75.6% in the test on HOP-92 NSCLC. In addition, the growth in the test with NCI-H522 lung is 95.3%; in the test with A549/ATCC NSCLC, 103%; in the test on 786-0 renal, 114%; in the test with COLO 205 colon it was 111%; in the test with DU-145 prostate, 114%; with MALME-3M melanoma, 99.8%. In addition, the growth in the test on MDA-MB-231 breast was 105%; with RXF 393 renal, 110%; in the test on SF-268 CNS, 102%; in the test with SF-295 CNS it was 93.3%; in the test on SF-539 CNS, 98.2%; in the test on UACC-257 melanoma, 94.1%. Besides, the growth with M14 melanoma is 95.3%.
As to `CC1(C)NCCC[C@]2(C)[C@H]3CC[C@@H]4[C@H]5[C@H](C(=O)/C=C/c6ccco6)CC[C@]5(CO)CC[C@@]4(C)[C@]3(C)CC[C@@H]12`, the growth in the test on NCI-H23 lung was 89.1%; with NCI-H226 lung it was 94.8%; in the test on NCI-H322M lung, 92.6%; in the test with HOP-62 NSCLC, 91.8%; in the test on NCI-H460 lung, 56.2%; in the test on HOP-92 NSCLC, 70.1%. The growth was 88.3% in the test on NCI-H522 lung; 87.2% in the test on A549/ATCC NSCLC; 74.4% in the test on 786-0 renal; -2.99% (active) with COLO 205 colon; 97.4% in the test with DU-145 prostate; 78.7% with MALME-3M melanoma. The growth was 96.2% in the test with MDA-MB-231 breast; 89.2% in the test with RXF 393 renal; 95.7% with SF-268 CNS; 113% in the test with SF-295 CNS; 87.8% in the test with SF-539 CNS; 91.9% in the test with UACC-257 melanoma. Moreover, in the test on M14 melanoma, the growth was 91.3%.
On to `NC(=O)CSSCC(N)=O`, for which the growth is 99.2% in the test with NCI-H23 lung; 108% with NCI-H226 lung; 96.9% in the test on NCI-H322M lung; 103% with HOP-62 NSCLC; 111% in the test with NCI-H460 lung; 83.8% in the test on HOP-92 NSCLC. For the same compound, the growth is 92.1% with NCI-H522 lung; 93.1% with A549/ATCC NSCLC; 95.3% in the test on 786-0 renal; 108% in the test with COLO 205 colon; 104% in the test on DU-145 prostate; 93.3% in the test on MALME-3M melanoma. In addition, the growth was 109% with MDA-MB-231 breast; 117% with RXF 393 renal; 97.9% in the test with SF-268 CNS; 97.1% in the test with SF-295 CNS; 102% in the test with SF-539 CNS; 95.8% in the test on UACC-257 melanoma. Also, the growth in the test on M14 melanoma was 93.2%.
As for `COc1ccc(C(=O)c2nc3ccccc3n2CC(=O)c2ccc(Cl)cc2)cc1`, the growth in the test with NCI-H23 lung is 30.9%; in the test on NCI-H226 lung, 37.5%; in the test on NCI-H322M lung, 84.8%; in the test on HOP-62 NSCLC, 42.4%; in the test with NCI-H460 lung it was 68.7%; in the test with HOP-92 NSCLC, 54.4%. Also, the growth in the test with NCI-H522 lung was -22.3% (active); in the test on A549/ATCC NSCLC, 81.4%; with 786-0 renal, 34.7%; with COLO 205 colon, 111%; in the test on DU-145 prostate, 35.2%; in the test with MALME-3M melanoma, 46%. The growth in the test on MDA-MB-231 breast was 35.6%; with RXF 393 renal it was 27.8%; in the test with SF-268 CNS, 41.7%; in the test with SF-295 CNS, 10.2%; in the test with SF-539 CNS, 16.4%; in the test on UACC-257 melanoma, 37.4%. In the test with M14 melanoma, the growth was 7.42% (active).
Take `Cc1nc2ccc(Cl)cn2c1-c1nnc(SCc2ccc([N+](=O)[O-])cc2)o1`: the growth with NCI-H23 lung is 55.9%; in the test on NCI-H226 lung it was 56.4%; in the test on NCI-H322M lung it was 63.6%; in the test on HOP-62 NSCLC, 49.6%; in the test on NCI-H460 lung it was 49.5%; in the test with HOP-92 NSCLC, 48.3%. Also, the growth in the test on NCI-H522 lung was 45.8%; in the test with A549/ATCC NSCLC, 66.8%; in the test on 786-0 renal it was 62.5%; in the test with COLO 205 colon, 105%; with DU-145 prostate, 67.9%; with MALME-3M melanoma it was 31.6%. Also, the growth in the test on MDA-MB-231 breast is 41.4%; with RXF 393 renal it was -5.38% (active); with SF-268 CNS it was 46.1%; with SF-295 CNS it was 74.6%; with SF-539 CNS, 20.8%; with UACC-257 melanoma it was 61.3%. Besides, the growth in the test with M14 melanoma is 70.3%.
`OCc1cnc2ccccc2c1NC1CCCCCC1`: the growth in the test on NCI-H23 lung is 77.4%; in the test with NCI-H226 lung, 80.4%; with NCI-H322M lung, 89.3%; in the test with HOP-62 NSCLC, 95.8%; in the test on NCI-H460 lung, 93.1%; in the test with HOP-92 NSCLC, 83.6%. Further, the growth in the test with NCI-H522 lung was 61.7%; in the test on A549/ATCC NSCLC, 84.6%; in the test with 786-0 renal it was 101%; in the test on COLO 205 colon, 110%; in the test with DU-145 prostate, 97.7%; in the test on MALME-3M melanoma it was 102%. Besides, the growth with MDA-MB-231 breast is 81.3%; in the test on RXF 393 renal, 103%; with SF-268 CNS it was 101%; in the test with SF-295 CNS, 86.4%; in the test with SF-539 CNS, 102%; in the test with UACC-257 melanoma, 94.5%. For the same compound, the growth in the test with M14 melanoma was 91.4%.
